This experiment deals with Plasmodium falciparum. Put plainly: GSK_TCMDC: Inhibition of Plasmodium falciparum 3D7 in whole red blood cells, using parasite LDH activity as an index of growth. Test compounds present at 2uM. The experiment is classed as functional.
For orientation: Inhibition means the relative decrease from the control value, in per cent. A higher Inhibition goes with a strong effect. On to `O=C(Nc1ccc(Cl)cc1)c1ccc(CN2CCCN(CC3CCCCC3)CC2)cc1.O=C(O)C(F)(F)F`, for which the Inhibition was found to be 92%.
On to `O=C(Nc1cccc(-c2cccc(-c3nc4cc(C(F)(F)F)ccc4[nH]3)c2)c1)Nc1ccc(F)c(F)c1F`, for which the Inhibition turned out to be 99%.
With `Cc1cc(NC(=O)Nc2ccc(Cl)cc2F)c2ccccc2n1` the figure was 100%; with `CC(C)CCNC(=O)C1Cc2c([nH]c3cc(Br)ccc23)C2(CCN(Cc3ccccc3)CC2)N1` (stereo not given), 96%.
With `CN1C(=CC(=O)NC(=O)c2ccccc2)C(C)(C)c2ccccc21` the figure was 93%.
Consider `Cc1cccc2nc(-c3ccc(-c4cccc(NC(=O)CN5CCN(C)CC5)c4)s3)[nH]c12`, for which the Inhibition is on record as 96%.
The same measure for `CC(=O)C=C1CC(=O)N(C[C@@H](O)[C@H]2O[C@@H]3OC(C)(C)O[C@@H]3[C@H]2O)c2ccccc2N1`: 90%; for `CO/C(=C\C=C\c1cc2cc(Cl)c(Cl)cc2[nH]1)C(=O)NCCCN1CCN(c2cccc(O)c2)CC1`: 91%.
Compound `N=C(N)NCCCN(Cc1ccccc1)c1ccc(Cl)cc1.O=S(=O)(O)O` registered an Inhibition of 100%.
The same measure for `O=C(Nc1ccc(C(F)(F)F)cc1)NC1CCN(c2ccnc3ccccc23)CC1.O=C(O)C(F)(F)F`: 100%; for `CC(C)C[C@H](NC(=O)c1ccc(OCCN2CCOCC2)cc1)C(=O)N[C@H](/C=N/N(C)C(=O)c1ccccc1)CCc1ccccc1`: 91%.
With `Cc1ccc(C(=O)Nc2ccc(Nc3ccnc4cc(-c5ccncc5)ccc34)cc2O)cc1` the figure was 97%; with `CC(C)CC(C)NC(=O)C1Cc2c([nH]c3ccc(F)cc23)C2(CCN(Cc3ccccc3)CC2)N1` (stereo not given), 97%; with `COc1ccc2nccc([C@@H](O)CN3CCC(NC(=O)c4ccc(CN5CCN(c6cccc(C)c6)CC5C)cc4)CC3)c2c1` (stereo not given in full), 97%.
In turn, `CC(C)(C)C1CCC(CC2=C(C(=O)O)c3ccccc3C2=O)CC1` (stereo not given) came in with an Inhibition of 91%.
The same measure for `O=C(C1CC1c1ccccc1)N(Cc1ccc(-c2ccc(CNCCc3ccccc3)cc2)cc1)C1CCNCC1.O=C(O)C(F)(F)F` (stereo not given): 96%.
With `Cn1cc(C2CCN(CCCCNC(=O)c3ccc(-c4ccc(C(F)(F)F)cc4)c(CO)c3)CC2)c2ccccc21` the figure was 88%.
The same measure for `O=C(/C=C/c1ccc(Cl)c(Cl)c1)NCCCCCN1CCC(NC(=S)Nc2cccc(Cl)c2)CC1`: 99%; for `N#Cc1cccc(CN2CCCN(c3ccc(NC(=O)c4cccs4)cc3)CC2)c1.O=C(O)C(F)(F)F`: 96%; for `CCCNc1nc(NCc2c(C)cccc2C)nc(NC(C)(C)C)n1`: 91%.
With `CCCNC(=O)Nc1cc2cc(-c3ccc(CN4CCCC4)cc3)ccc2n2c(C)nnc12`, the Inhibition worked out at 93%.
The same measure for `CCN1C(=O)C(CC(=O)Nc2cccc(Cl)c2)N(Cc2ccc(OC)c(OC)c2)C1=S` (stereo not given): 100%; for `COc1ccc(C(C(=O)NC2CCN(C[C@H](O)c3ccnc4ccc(OC)cc34)CC2)N2CCN(Cc3ccccc3)CC2)cc1` (stereo not given in full): 100%; for `CCCCc1cc(NCc2ccncc2)nc(Nc2ccccc2)n1`: 96%.
Regarding `CC(CNC(=O)C(c1cc2ccccc2o1)N1CCN(C(c2ccccc2)c2ccccc2)CC1)c1ccccc1` (stereo not given), the Inhibition turned out to be 99%.
With `Cc1cc(=O)oc2c1ccc1oc(C(O)c3ccc(Cl)cc3)c(C)c12` (stereo not given) the figure was 95%.
With `CCOc1cc(C(=O)Nc2ccc(-c3nc4ccccc4[nH]3)cc2)cc(OCC)c1OCC` the figure was 100%.
For `CC(C)C[C@@H]1C(=O)N[C@H](C2Cc3ccccc3C2)C(=O)N1[C@@H](C(=O)O)c1ccc(F)cc1F`, the Inhibition came to 98%.
The same measure for `Cl.NC1=NC(c2ccccc2)N(c2ccccc2)C(N)=N1` (stereo not given): 96%; for `COc1cc(C)nc2ccc(NC(=O)Nc3ccc4nc(C)cc(OC)c4c3)cc12`: 100%.
The same measure for `COc1ccc2ncc(F)c(CCN3CCC(NCc4cc(Br)c5c(c4)OCCO5)CC3)c2n1.Cl`: 100%; for `COc1cc(-c2[nH]c(-c3ccc(OCCN(C)C)cc3)cc2-c2ccncc2)ccc1Cl.Cl`: 93%; for `Cc1nc(-c2ccc(-c3ccc(C(=O)Nc4ccc(-n5ccnc5)c(N5CCN(C)CC5)c4)cc3)c(C)c2)no1`: 100%.
Regarding `Fc1ccc2[nH]c(-c3cccc(-c4ccc(CNCc5cnn(-c6ccccc6)n5)cc4)c3)nc2c1.O=C(O)C(F)(F)F`, the Inhibition is on record as 98%.
The same measure for `CN(C)CCN1CCN(Cc2ccc(-c3cccc(-c4nc5ccccc5[nH]4)c3)cc2)CC1.O=C(O)C(F)(F)F`: 100%; for `Fc1ccccc1CNc1ncc(-c2ccsc2)c(-c2nccs2)n1`: 86%; for `O=C(NCc1ccc(Cl)cc1)c1ccc(C(=O)NCC2CCCN2CC2CCCCC2)cc1.O=C(O)C(F)(F)F` (stereo not given): 97%.
The same measure for `O=C(/C=C/c1ccc(Cl)c(Cl)c1)NC1CCC(CN2CCC(c3coc4ccccc34)CC2)CC1` (stereo not given): 100%; for `Cc1cccc2nc(-c3cccc(-c4ccc(CNCCCN5CCCC5=O)cc4)c3)[nH]c12.O=C(O)C(F)(F)F`: 100%.
With `Oc1cccc(-c2nc(-c3cccc(I)c3)c(-c3ccc(-c4nc(-c5cccc(O)c5)[nH]c4-c4cccc(I)c4)cc3)[nH]2)c1` the figure was 96%.

These data come from ChEMBL document CHEMBL1157539, “Thousands of chemical starting points for antimalarial lead identification” (Nature, 2010).
